Compounds with a hit are over-represented: about 1.6% of the library has one in this group of screens.
KCNQ2 block = inhibitors of rat KCNQ2 potassium channel. O88943. CHO-K1 KCNQ2, FluxOR thallium flux, 20 min; stronger effect = lower value. B-score at 10 µM. 1.1% of 310,000 active;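 active means fluorescence ratio B-score at most minus 3 library SDs, with starting brightness B-score within 2 library SDs, cut at about -5.5 in these data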
KCNQ2 enhance = enhances the rat KCNQ2 potassium channel | B-score at 10 µM | AID 2239 | CHO-K1 KCNQ2, FluxOR thallium flux fluorescence; stronger effect = higher value | 0.54% of 310,000 active;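 active means fluorescence ratio B-score at least 3 SD of library B-scores, with initial fluorescence B-score within 3 of them, cut at about 5.3 in these data; same plate scores as AID 2156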;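 further: B-score of peak minus minimum over baseline fluorescence ratio after K+ and Tl+ stimulus; positive B-score means potentiation of KCNQ2 with more thallium influx and brighter signal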
Kir21 confirm = confirmation of mouse Kir2.1 potassium channel inhibitors; shares compounds with KCNQ2 enhance; Kir2.1-expressing cells, FluxOR thallium flux fluorescence; stronger effect = lower value; Tl flux remaining, % of negative control (stronger effect = lower value), % at 10 µM; 41% of 2,300 active; AID 2032;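 active means Primary-screen hit whose thallium flux fell at least 3 control SD below untreated wells in both duplicates, with normal baseline fluorescence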
HEK293 Tl flux = parental HEK293 activity in Kir2.1 inhibitor counter-screen. FluxOR signal as % of negative control (100 = no effect), % at 10 µM. 19% of 2,300 active. parental HEK293 cells, FluxOR thallium flux fluorescence; 0% = unstimulated blank wells. shares compounds with KCNQ2 enhance;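 active means dye signal at least 3 control SD above or below untreated wells in both duplicates, raw fluorescence within 3, either direction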;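 further: percent is based on the flux ratio of peak minus minimum fluorescence over baseline F0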
CHO-K1 ctr = counter-screen for KCNQ2 potentiators: effect in parental CHO-K1 cells. shares compounds with KCNQ2 enhance. FluxOR thallium flux fluorescence; zero = vehicle mean+3SD, 100% = vehicle-minus-blank window. activity increase over 3SD of controls, % at 10 µM. 43% of 1,200 active;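 active means signal rise of at least 3 SD above the untreated control mean, in both duplicate wells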;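 further: counter screen of KCNQ2 potentiator hits so any rise reflects channel-independent effects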
KCNQ1 pot spec = tests whether KCNQ2 potentiators also act on human KCNQ1; shares compounds with KCNQ2 enhance; CHO KCNQ1 stable, FluxOR thallium flux fluorescence; beyond 3SD, as % of vehicle-control signal; activation over 3SD threshold, % at 10 µM; 28% of 1,200 active; AID 2283;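 active means fluorescence ratio rise of at least 3 SD of vehicle wells above their mean, in both replicate wells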
Target sequence (P51787 whole entry, looked up): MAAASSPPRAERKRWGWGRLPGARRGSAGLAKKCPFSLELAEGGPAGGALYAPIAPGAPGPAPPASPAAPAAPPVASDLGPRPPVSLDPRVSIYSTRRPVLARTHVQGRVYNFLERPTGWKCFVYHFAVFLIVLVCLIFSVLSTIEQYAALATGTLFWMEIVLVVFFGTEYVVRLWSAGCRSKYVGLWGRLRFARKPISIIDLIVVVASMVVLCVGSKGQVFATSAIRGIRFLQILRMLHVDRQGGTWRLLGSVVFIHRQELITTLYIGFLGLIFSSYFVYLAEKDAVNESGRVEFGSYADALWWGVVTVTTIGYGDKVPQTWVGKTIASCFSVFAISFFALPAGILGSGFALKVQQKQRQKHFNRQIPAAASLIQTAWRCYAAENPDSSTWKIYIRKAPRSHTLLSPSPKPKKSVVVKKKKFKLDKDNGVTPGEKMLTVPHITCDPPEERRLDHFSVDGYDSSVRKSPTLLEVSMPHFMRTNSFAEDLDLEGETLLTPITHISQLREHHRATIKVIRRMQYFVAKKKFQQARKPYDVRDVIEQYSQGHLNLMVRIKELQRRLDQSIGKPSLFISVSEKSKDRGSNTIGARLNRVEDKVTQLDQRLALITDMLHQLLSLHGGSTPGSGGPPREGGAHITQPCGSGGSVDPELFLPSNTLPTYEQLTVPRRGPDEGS
KCNQ2 pot confirm = confirmation of rat KCNQ2 potassium channel potentiators. shares compounds with KCNQ2 enhance. CHO-KCNQ2 cells, FluxOR thallium flux fluorescence. potentiation, less the hit threshold, % at 10 µM. 68% of 1,200 active;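 active means fluorescence ratio rising 3 SD or more over the vehicle control mean in both replicates, plus primary screen hit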;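 further: peak minus minimum thallium fluorescence divided by baseline after K/Tl stimulus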
Kir2-1 sel = selectivity of KCNQ2 potentiators: effect on mouse Kir2.1. shares compounds with KCNQ2 enhance. HEK293 Kir2.1, FluxOR thallium flux fluorescence. activity over 3SD threshold, % at 10 µM. 2% of 1,200 active;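 active means fluorescence ratio rise of at least 3 SD above the vehicle-control mean, seen in both replicates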
KCNQ2 W236L MoA = KCNQ2 potentiators acting on retigabine-insensitive rat KCNQ2 W236L mutant | current increase over 3SD of negative controls (%), stronger effect = higher value, % at 25 µM | 10% of 940 active | CHO KCNQ2-W236L, automated patch clamp current | shares compounds with KCNQ2 enhance;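 active means current increase at least 3 SD of the untreated controls above them in both duplicate recordings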
A number is an active result; n = inactive; x = not tested or not shown.

SMILES | KCNQ2 block | KCNQ2 enhance | Kir21 confirm | HEK293 Tl flux | others
CN1/C(=C\C(=O)Nc2ccc(Br)cc2)C(C)(C)c2ccccc21 | n | x | x | x
CCN1CCN(c2ccc(S(=O)(=O)N3CCCCC3)cc2NC(=O)c2cc3ccccc3o2)CC1 | n | x | x | x
O=C(Nc1ccncc1)C1CC1c1ccccc1 (configuration not stated) | n | n | x | x
CC(=O)N1CCC(C(=O)c2ccc(Cl)cc2)CC1 | n | x | x | x
Cc1cc(C)cc(OCC(=O)OCCN2C(=O)c3ccccc3C2=O)c1 | n | n | x | x
Cn1c(SCC(=O)N/N=C/c2ccc([N+](=O)[O-])s2)nnc1-c1ccccc1 | n | x | x | x
O=C(O)c1cc2cc(F)ccc2[nH]1 | n | n | x | x
Cc1ccc(NC(=O)CC(O)(C(F)(F)F)C(F)(F)F)c(Br)c1 | n | 8.7 | n | n | CHO-K1 ctr=54;KCNQ1 pot spec=54;KCNQ2 pot confirm=31;Kir2-1 sel=n;KCNQ2 W236L MoA=n
CC(Oc1cccc2cccnc12)C(=O)N/N=C/c1ccc2c(c1)OCO2 (configuration not stated) | n | n | x | x
Cn1nnc(NC(=O)c2ccc3ccccc3c2)n1 | n | n | x | x
O=C(NCCc1cccc(Cl)c1)c1cccnc1 | n | n | x | x
CC(O)CNc1nc2ccccc2n1-c1ncnc2sc3c(c12)CCC3 (configuration not stated) | n | x | 78% | n
CC1(CCC(=O)N2CCCC(Nc3ccc(F)cc3)C2)CC1 (configuration not stated) | n | x | 51% | n
CCOc1ccc(Cl)cc1CNCCCSc1nc(C)cc(C)n1 | n | n | 52% | n
O=C1CCCCN1CCC(=O)N1CCCC(Nc2ccccc2)C1 (configuration not stated) | n | n | x | x
Cc1ccnc(NC(=O)/C=C/c2ccccc2Cl)c1 | n | n | x | x
Fc1ccccc1Cc1noc(CN2CCC(OCc3cccnc3)CC2)n1 | n | n | x | x
CCC(C)NC(=O)Cn1nc(C(F)(F)F)c2c1CCCC2 (configuration not stated) | n | n | x | x
CC1CCC(C(C)C)C(OC(=O)Cn2c(-c3ccccc3)[n+](C)c3ccccc32)C1 (configuration not stated) | n | x | 26% | n
CCNC(=O)N(C)c1nncnc1C(=O)NC | n | n | x | x
Cc1ccc(N2CCN(c3ncccc3[N+](=O)[O-])CC2)c(C)c1 | n | x | x | x
Cc1ccc(C(=O)NNc2cc(N3CCCC3)nc(N3CCCC3)n2)cc1 | n | 10.1 | n | n | CHO-K1 ctr=95.5;KCNQ1 pot spec=n;KCNQ2 pot confirm=39.1;Kir2-1 sel=n;KCNQ2 W236L MoA=n
CSCCC(NC(=O)COc1ccccc1)C(=O)OCC(=O)c1ccccc1 (configuration not stated) | n | x | x | x
COc1ccc(C(=O)NC(C)C2CC3CCC2C3)c(OC)c1 (configuration not stated) | n | x | x | x
Cc1ccc(NC(=S)NCc2cccs2)cc1 | n | 8.9 | n | n | CHO-K1 ctr=n;KCNQ1 pot spec=n;KCNQ2 pot confirm=14;Kir2-1 sel=n;KCNQ2 W236L MoA=n
SMILES | KCNQ2 block | KCNQ2 enhance | Kir21 confirm | HEK293 Tl flux | others
O=C(NNC(=S)NC1CCCCC1)c1cccs1 | n | n | x | x
CCCOc1ccc(C(=O)NNC(=S)NC(C)=O)cc1 | n | n | x | x
O=c1cc(Cl)[nH]c(=O)n1Cc1ccccc1 | n | n | x | x
COc1ccc(C2(CNC(=O)c3ccccc3)CCCC2)cc1OC | n | x | x | x
C=CCNC(=S)NNC(=O)c1ccc(C)c(Cl)c1 | n | x | x | x
COC(=O)c1cccc(NC(=S)Nc2ccc(Cl)c(Cl)c2)c1 | n | 5.4 | n | n | CHO-K1 ctr=n;KCNQ1 pot spec=1.4;KCNQ2 pot confirm=n;Kir2-1 sel=n;KCNQ2 W236L MoA=n
COc1ccc(CCNC(=O)c2ccc(C)s2)cc1OC | n | n | x | x
Cn1nc(C(F)(F)F)c(/C=N/OC(=O)c2ccccc2)c1Cl | n | x | x | x
Cc1cc(N/N=C/c2ccccc2[N+](=O)[O-])nc(-n2nc(C)cc2C)n1 | n | 5.4 | n | n | CHO-K1 ctr=n;KCNQ1 pot spec=n;KCNQ2 pot confirm=n;Kir2-1 sel=n
O=C(COc1ccccc1Br)NCc1ccco1 | n | n | x | x
CCc1nc(C)cn1S(=O)(=O)c1cc(Br)ccc1OC | n | n | 24% | n
COc1ccccc1CNC(=O)CCc1nnc2ccc(NCCCN3CCCC3=O)nn12 | n | x | x | x
Cc1ccc(CSc2nnc(-c3cccs3)n2C)cc1 | n | n | x | x
CCN(CC)CCCNC(=O)c1cc(-c2ccc3c(c2)OCO3)on1 | n | x | x | x
COc1ccc(C(=O)Nc2nnc(S(=O)(=O)N3CCOCC3)s2)cc1 | n | x | x | x
CCOc1cc(/C=N/O)ccc1OS(=O)(=O)c1ccc(C)cc1 | n | n | 48% | n
CCOC(=O)c1ccc(NC(=S)NNC(=O)c2cc(-c3cccnc3)nc3ccccc23)cc1 | n | x | x | x
CCNC(=O)COC(=O)COc1ccc(Cl)cc1C | n | x | x | x
O=C(CCNS(=O)(=O)c1ccccc1)N1CCC(Cc2ccccc2)CC1 | n | 10 | n | n | CHO-K1 ctr=14;KCNQ1 pot spec=88;KCNQ2 pot confirm=8.7;Kir2-1 sel=n;KCNQ2 W236L MoA=n
Cc1ccc(NC(=O)c2cc(C(C)(C)C)nn2Cc2ccccc2)cc1 | n | x | x | x
COc1ccc(C)cc1NC(=O)C(OC(=O)Cn1cnc2c1c(=O)n(C)c(=O)n2C)c1ccccc1 (configuration not stated) | n | n | x | x
COC(=O)C1=C(C)N(Cc2ccccc2)C(=S)N[C@H]1c1cccc(F)c1 | n | x | x | x
CS(=O)(=O)N1CCN(c2ccccc2NC(=O)c2ccc(Br)o2)CC1 | n | n | x | x
COc1cccc(OCCCCSc2ncccn2)c1 | n | x | x | x
Cn1c(SCC(=O)c2ccc(-c3ccccc3)cc2)nnc1-c1ccco1 | n | n | x | x
SMILES | KCNQ2 block | KCNQ2 enhance | Kir21 confirm | HEK293 Tl flux | others
CC(c1ccc(F)cc1)n1c(-c2cccs2)n[nH]c1=S (configuration not stated) | n | x | x | x
COc1ccc2nc(C)c3c(c2c1)OC(C(C)(Cl)Br)C3 (configuration not stated) | n | x | x | x
CCOC(=O)C1=C(CS(=O)(=O)c2ccc(C)cc2)NC(=O)NC1c1cc(OC)c(OC)c(OC)c1 (configuration not stated) | n | n | x | x
CCn1nc(C)c(Br)c1Nc1ccc(Br)cc1 | n | n | x | x
COCCN1C(=S)N[C@@H](c2cccc(F)c2)C(C(=O)OC)=C1C | n | x | 41.0% | n
CCCCn1c(NC(=O)C2CCCCC2)nc2ccccc21 | n | 9.6 | n | n | CHO-K1 ctr=3.9;KCNQ1 pot spec=n;KCNQ2 pot confirm=16;Kir2-1 sel=n;KCNQ2 W236L MoA=n
Cc1ccc(NCC(=O)N/N=C/c2cccn2C)cc1 | n | x | x | x
O=C(Nc1ccc(Cl)cc1F)C1CC1c1ccccc1 (configuration not stated) | n | 7.2 | n | n | CHO-K1 ctr=n;KCNQ1 pot spec=28;KCNQ2 pot confirm=19;Kir2-1 sel=n;KCNQ2 W236L MoA=n
OC(CNCc1cccc(Br)c1)c1ccccc1 (configuration not stated) | n | n | x | x

Screening data from PubChem.
